From PubChem BioAssay
Most compounds without a hit are left out; they make up all but 5.4% or so of the library.
Sm TGR inh – inhibitors of Schistosoma mansoni thioredoxin glutathione reductase | purified TGR, DTNB reduction, TNB absorbance 405 nm | Potency, µM (top dose mostly 114 µM), without a hit: top-dose activity change, negative = inhibition, hits mostly inhibitors | AID 485364 | 360,000 tested, 3% active | Q962Y6; active means well fitted inhibition curve with a large enough effect; inconclusive means small, poorly fitted or top-dose-only effect; inactive means no such curve, though single readings can be large or run the other way; further: nearly all actives have a fitted effect of over 60% in size
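Kinetic colorimetric format: TGR-catalysed, NADPH-driven DTNB reduction monitored via TNB absorbance. Enzyme dispensed at 20 nM; compound exposure 15 min at room temperature before reaction start.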
Vaccinia mCherry – vaccinia inhibition (mCherry reporter); Vaccinia virus mCherry reporter infection, fluorescence; Potency, µM (top dose mostly 36.5 µM), for the others: top-dose activity change, negative = inhibition, usual class: inhibitors; 310,000 tested, 0.63% active; calls by dose curve; tested in A549 cells; further: nearly all actives have a fitted effect of over 35% in size
FMDV antiviral – antivirals against foot and mouth disease virus; FMDV antiviral cell-based qHTS; Potency, µM (doses to about 57.9 µM), for the others: at the top dose activity change, negative = inhibition, most hits filed as inhibitors; 410,000 tested, 1.2% active; AID 1159524; calls by dose curve; tested in HEK293T cells; further: read-out not given here; nearly all actives have a fitted effect of over 45% in size
Lassa entry inh – Lassa virus entry inhibition. Lassa virus pseudotype entry inhibition, cell reporter. Potency, µM (doses to about 37.9 µM), inactives show at the top dose activity change, negative = inhibition, usual class: inhibitors. 300,000 tested, 1.2% active. AID 540256; calls by dose curve; tested in HEK293 cells; further: nearly all actives have a fitted effect of over 50% in size
Marburg entry inh – blocks Marburg virus binding to or entry into cells; Potency, µM (series often up to 37.8 µM), for the others: at the top dose activity change, negative = inhibition, hits mostly inhibitors; Marburg virus pseudotyped entry inhibition, cell reporter; 300,000 tested, 1.8% active; AID 540276; calls by dose curve; tested in HEK293 cells
Vaccinia Venus – inhibitors of vaccinia virus (Venus reporter). Vaccinia virus Venus reporter expression, fluorescence. Potency, µM (highest dose often 36.5 µM), for inactives: at the highest dose activity change, negative = inhibition, hits mostly inhibitors. 330,000 tested, 0.46% active; calls by dose curve; tested in A549 cells; further: nearly all actives have a fitted effect of over 30% in size
Numbers without * were called inactive; ! = repeats disagree; [ ] = dose if it differs, or a comment. On the % scale 0 is the no-effect control and ±100 the full control effect; potency means the concentration at half of the fitted maximal effect.

For Cc1c(CN2CCOc3ccc(C(C)(O)COc4ccccc4)cc3C2)cnn1C (centres undefined) the results were Vaccinia mCherry -16%, FMDV antiviral -13% and Vaccinia Venus 5%.
COc1ccc(C(=O)NCCc2nnc3n2CCN(CC2CC=CCC2)CC3)cc1 (centres undefined) was read as Vaccinia mCherry -22%, FMDV antiviral -19% and Vaccinia Venus -8%.
Cc1cccc(CNC(=O)c2cnn(-c3ncc(C)c(-c4ccc(F)cc4)n3)c2C)n1 was read as Vaccinia mCherry -3%, FMDV antiviral -10% and Vaccinia Venus -22%.
For COc1cccc(Nc2ncc3nc(CCc4ccccc4)c(=O)n(C4CC4)c3n2)c1 the results were FMDV antiviral 18%.
Cc1ccc(-n2nc3c(N4CCC(C(=O)NCCc5cccs5)CC4)nnc(C)c3c2C)cc1 was read as Sm TGR inh 1% and FMDV antiviral 25µM*.
`CC(C)c1cnc2c(c1SCC(=O)c1ccc(Cl)cc1)c(=O)n(C)c(=O)n2C` gave Sm TGR inh -10%, Vaccinia mCherry -3%, FMDV antiviral inconclusive, Lassa entry inh inconclusive and Vaccinia Venus -8%.
Screening Cc1cc(C)c(NC(=O)CCN2C(=O)c3ccccc3Sc3ncccc32)c(C)c1 returned Sm TGR inh 5%, Vaccinia mCherry -13%, FMDV antiviral -13%, Lassa entry inh 27%[46.1 µM] and Vaccinia Venus -12%.
CNCC[C@H](Oc1ccccc1OC)c1ccccc1 was read as FMDV antiviral -20% and Marburg entry inh 18µM*.
`CN(C)CCCN(C(=O)/C=C/c1cccs1)c1nc2ccc(F)cc2s1` gave Sm TGR inh 7%, Vaccinia mCherry inconclusive, FMDV antiviral -16%, Lassa entry inh -30%, Marburg entry inh 8.9µM* and Vaccinia Venus -19%.
`COc1ccc2c(c1)c(CC(=O)NCc1cc([N+](=O)[O-])ccc1O)c(C)n2C(=O)c1ccc(Cl)cc1` gave Sm TGR inh -25%, Vaccinia mCherry -28%, FMDV antiviral 40µM*, Lassa entry inh 8%, Marburg entry inh -10% and Vaccinia Venus -22%.
`Cc1cc(C)c(NC(=O)c2nc3ccccc3nc2N2CCCCC2)c(C)c1` gave Sm TGR inh 5%, Vaccinia mCherry -4%, FMDV antiviral inconclusive, Lassa entry inh 29%[46.1 µM] and Vaccinia Venus 6%.
For Cc1cccc(CNc2nc(-c3cccnc3)nc3ccccc23)c1 the results were Vaccinia mCherry -25%, FMDV antiviral -26% and Vaccinia Venus -17%.
`Cc1nnc(N2CCN(C(=O)Nc3cc(F)ccc3F)CC2)c2nn(-c3ccc(Cl)cc3)c(C)c12` gave Sm TGR inh -1%, Vaccinia mCherry 11µM*, FMDV antiviral inconclusive, Lassa entry inh inconclusive and Vaccinia Venus inconclusive.
`NC(CC(=O)O)C1CCCCC1` (centres undefined) gave Sm TGR inh 4%.
O=C(/C=C/c1ccc(Br)o1)Nc1nccs1 was read as Sm TGR inh 3.2µM*, FMDV antiviral 59%, Lassa entry inh 2% and Marburg entry inh inconclusive.
Screening CCc1ccc(NC(=O)Cn2c(=O)n(-c3cc(C)cc(C)c3)c(=O)c3oc4ccccc4c32)cc1 returned Sm TGR inh 9%, Vaccinia mCherry -26%, FMDV antiviral -1%, Lassa entry inh -5%[46.1 µM] and Vaccinia Venus -22%.
`Cc1nc2c(-c3ccc(F)cc3)c(C)nn2c(C)c1CCC(=O)NCc1cccc(Cl)c1` gave Sm TGR inh 12%, Vaccinia mCherry -19%, FMDV antiviral 0%, Lassa entry inh -3%[46.1 µM], Marburg entry inh 1%[46.1 µM] and Vaccinia Venus -20%.
`CCCN(CCC)CCCNC(=O)c1cc2c(=O)n(C)c3ccccc3c2s1` gave Sm TGR inh 10µM*, Vaccinia mCherry -8%, FMDV antiviral -3%, Lassa entry inh 5%[46.1 µM], Marburg entry inh inconclusive and Vaccinia Venus -6%.
`COc1cc(/C=N/Nc2nc(Nc3ccccc3)nc(-n3nc(C)cc3C)n2)cc(OC)c1OC` gave Sm TGR inh -8%, Vaccinia mCherry inconclusive, FMDV antiviral -12%, Lassa entry inh 16µM*, Marburg entry inh 7.3µM* and Vaccinia Venus inconclusive.
For COc1cc(NS(=O)(=O)c2ccc(NC(=S)NC(=O)c3ccco3)cc2)nc(OC)n1 the results were Sm TGR inh 32µM* and FMDV antiviral 86%.
O=C(/C=C/c1ccco1)N1CCN(C/C=C/c2ccccc2)CC1 was read as Sm TGR inh 40µM*, Vaccinia mCherry -17%, FMDV antiviral inconclusive, Lassa entry inh -7%, Marburg entry inh 0% and Vaccinia Venus -7%.
Cc1ccc(O)c(C2=NNC(c3ccc(Cl)cc3)C2)c1 (centres undefined) was read as Sm TGR inh 45µM*, Vaccinia mCherry -15%[7.34 µM], FMDV antiviral 3% and Vaccinia Venus -13%[7.34 µM].
Screening Cc1ccc(/C=C/c2nc3ccccc3[nH]2)cc1 returned Sm TGR inh -6%, Vaccinia mCherry -27%, FMDV antiviral 8.9µM*, Lassa entry inh 2.2µM* and Vaccinia Venus -22%.
CN(c1ccc(Cl)cc1)S(=O)(=O)c1nnc(NC(=O)c2ccco2)s1 was read as Sm TGR inh 20µM*!, Vaccinia mCherry -11%, FMDV antiviral -2%, Lassa entry inh -12%[46.1 µM] and Vaccinia Venus 3%.
Screening Clc1ccc(SCc2cc(N3CCOCC3)nc(-c3ccccn3)n2)cc1 returned Sm TGR inh 9%, Vaccinia mCherry 7.9µM*, FMDV antiviral -26%, Lassa entry inh inconclusive, Marburg entry inh inconclusive and Vaccinia Venus inconclusive.
Screening CCOc1ccccc1N(CC(=O)NC1CCCCC1)S(=O)(=O)c1ccc(C)cc1 returned Sm TGR inh 29%, Vaccinia mCherry -25%, FMDV antiviral 15%, Lassa entry inh inconclusive, Marburg entry inh 3.2µM* and Vaccinia Venus -17%.
`O=C(O)C1CCCCC1SC1=C([S+](=O)([O-])NC2CCCCC2)CCCC1` (centres undefined) gave Marburg entry inh 9%[14.2 µM].
